Activity calls are given as the source filed them.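 How the source made its calls, unless noted: active means fluorescence slope after compound addition differing from the mean of all screened samples at 99.7% confidence, in either direction; inactive means the rest.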

The record followed here is PubChem BioAssay.

Experiment [1] in a line: inhibitors of TNFa-induced NFkB p65 translocation, primary screen, imaging, HUVEC, MLSMR starter and 10KST1 sets (AID 438;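 active means inhibition above 20% together with a positive visual image hit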;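 further: compound added about 3h40 before a 20 min TNFalpha stimulation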;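 on inhibition: signal is the nuclear over cytoplasmic p65 intensity ratio per well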). The following applies: HUVEC TNFa-induced p65 nuclear translocation; cell count: measured here: nuclei count (cytotoxicity indicator), at 2.08 µM; inhibition: at 2 µM, stronger effect = higher value, 0% TNFa-plus-vehicle, 100% no-TNFa wells.
Experiment [2] is described as follows: inhibitors of mutant huntingtin aggregation, primary screen, imaging, exon1htt(103Q)mCFP cells, high-content imaging (AID 483;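 active means visual image review flags a hit and inhibition of aggregation exceeds 20%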;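 further: compound exposure lasted 3 days before fixation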;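 on nuclei count: percent of the per-plate median nuclei count of sample wells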). The following applies: exon1htt(103Q)mCFP cell line, aggregate imaging, at 2 µM; inhibition of aggregation: stronger effect = higher value; nuclei count: measured here: cell count, toxicity.
A short description of experiment [3]: inhibitors of E-selectin induction by TNFa, primary screen, imaging, HUVEC, immunofluorescence, MLSMR starter and 10KST1 sets (AID 487;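 active means visually confirmed hit in the image check and inhibition above 20%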;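 on inhibition: signal is fraction of cell area covered by stained E-selectin grains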;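 on nuclei count: 100% = median nuclei count of all wells on the same plate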). Conditions: HUVEC TNFalpha-induced E-selectin immunofluorescence imaging, at 2 µM; inhibition: stronger effect = higher value; nuclei count: measured here: cell number, toxicity.
Experiment [4] concerns the target Voltage-gated potassium channel subunit beta-2 (Rattus norvegicus) (UniProt P62483). Description: KvBeta enzyme negative modulators, primary screen, biochemical, NADPH fluorescence (AID 622;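 active means fluorescence slope higher than the sample average by over 3 SD, cut at about -0.22 in these data, passing the limit was not always enough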;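 further: slope of raw intensity against log time taken from 70 to 1610 s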). The following applies: recombinant KvBeta, 4-cyanobenzaldehyde reduction, at 10 µM, stronger effect = higher value.
Experiment [5] has the same target. Description: KvBeta positive modulators, primary screen, biochemical, NADPH fluorescence (AID 623;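 active means NADPH fluorescence slope more negative than the mean of all samples by about 3 SD, 99.7% confidence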;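 further: fluorescence intensity change per second fitted from 20 to 320 s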). Conditions: Recombinant KvBeta, NADPH fluorescence decrease slope, 10 min; at 10 µM; stronger effect = lower value.
Experiment [6] addresses Alpha-2C adrenergic receptor (Homo sapiens) (UniProt P18825). Description: modulators of alpha2C/GIRK thallium flux, primary screen, cell-based, HEK293 alpha2C/GIRK1/2 (AID 624).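 Further: slope of fluorescence ratio to pre-addition baseline per second over 15 to 24 s.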 Conditions: thallium flux BTC fluorescence, at 10 µM, actives lie on both sides.
The nature of experiment [7]: inhibitors of Sendai virus-induced IRF3 signaling, primary screen, TLR/RLR signaling modifier project, cell-based, Sendai virus stimulus, luciferase, 10K MLSCN set (AID 602276;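 active means inhibition at or above 50% at 10 µM; inactive means inhibition below 50%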;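 further: firefly luciferase from ISG56 promoter only with Renilla not read in this screen; 0% = Sendai virus plus DMSO and 100% = medium plus DMSO without virus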). Conditions: HEK293 RL24 IRF3 luciferase reporter, at 10 µM, stronger effect = higher value.
Experiment [8] can be described thus: inhibitors of poly I:C-induced TLR3 signaling, primary screen, cell-based, poly I:C stimulus, luciferase, 10K MLSCN set (AID 602277;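 active means inhibition of the reporter signal at or above 50%; inactive means inhibition below 50%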). Conditions: HEK293-TLR3 RL24 IRF3 luciferase reporter, at 10 µM, stronger effect = higher value.

Sequence of Voltage-gated potassium channel subunit beta-2 (Rattus norvegicus) (P62483 whole entry, looked up): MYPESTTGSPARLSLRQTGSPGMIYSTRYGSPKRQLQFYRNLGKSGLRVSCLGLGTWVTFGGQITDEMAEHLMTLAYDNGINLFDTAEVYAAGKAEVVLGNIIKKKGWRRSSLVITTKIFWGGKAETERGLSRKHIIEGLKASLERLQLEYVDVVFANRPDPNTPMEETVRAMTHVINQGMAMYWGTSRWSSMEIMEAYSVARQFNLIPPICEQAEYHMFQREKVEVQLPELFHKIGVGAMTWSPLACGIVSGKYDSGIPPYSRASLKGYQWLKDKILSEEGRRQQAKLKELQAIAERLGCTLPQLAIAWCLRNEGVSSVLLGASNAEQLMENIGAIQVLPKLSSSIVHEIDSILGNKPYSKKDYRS
Sequence of Alpha-2C adrenergic receptor (Homo sapiens) (P18825 whole entry, looked up): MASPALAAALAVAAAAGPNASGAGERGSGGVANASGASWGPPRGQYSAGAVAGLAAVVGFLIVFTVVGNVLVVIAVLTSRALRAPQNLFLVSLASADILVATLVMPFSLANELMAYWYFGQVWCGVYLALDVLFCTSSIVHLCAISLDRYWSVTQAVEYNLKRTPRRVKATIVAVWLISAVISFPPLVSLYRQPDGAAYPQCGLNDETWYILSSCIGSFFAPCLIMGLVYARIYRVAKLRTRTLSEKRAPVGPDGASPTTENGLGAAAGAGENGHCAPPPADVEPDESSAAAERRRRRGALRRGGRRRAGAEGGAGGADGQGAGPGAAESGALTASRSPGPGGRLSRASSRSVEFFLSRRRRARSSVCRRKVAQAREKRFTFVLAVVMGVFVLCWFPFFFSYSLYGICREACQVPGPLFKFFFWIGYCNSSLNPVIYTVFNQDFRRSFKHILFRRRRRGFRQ

What is called inhibition is the drop in the measured response relative to a control, in per cent. `CCCCSc1nc2c(cnn2-c2ccc(F)cc2)c(=O)[nH]1`: the cell count in experiment [1] is 619. The inhibition was -10.7% (inactive) in experiment [1], -19.6% (inactive) in experiment [3], 4.85% (inactive) in experiment [7] and 12.8% (inactive) in experiment [8]. The inhibition of aggregation in experiment [2] is 13.9% (inactive). Also, the values for the nuclei count in experiment [2] and in experiment [3] were 81.3% and 122%, respectively. The fluorescence slope in experiment [4] is -0.458 (inactive). For the same compound, the NADPH fluorescence slope in experiment [5] was -3.7e-05 (inactive). Besides, the slope in experiment [6] was 0.00558 (inactive).

Turning to `O=C1C(Cl)=C(NCC2CCCO2)C(=O)N1CCc1ccccc1` (centres undefined), the cell count in experiment [1] amounted to 711. For the same compound, the inhibition in experiment [1] is -10% (inactive); in experiment [3], 27.8% (inactive); in experiment [7] it was -53.6% (inactive); in experiment [8], -108% (inactive). For the same compound, the inhibition of aggregation in experiment [2] was 9.2% (inactive). The results for the nuclei count in experiment [2] and in experiment [3] were 102% and 107%, respectively. In addition, in experiment [4], the fluorescence slope is -0.448 (inactive). Also, the NADPH fluorescence slope in experiment [5] is 1.5e-05 (inactive). For the same compound, the slope in experiment [6] is 0.00576 (inactive).

Turning to `O=C(c1cc(C2CC2)on1)N1CCN(C(c2ccccc2)c2ccccc2)CC1`, the cell count in experiment [1] came out at 731. Besides, the inhibition in experiment [1] was -3.5% (inactive); in experiment [3], -61% (inactive); in experiment [7], 7.04% (inactive); in experiment [8] it was 35.9% (inactive). Besides, the inhibition of aggregation in experiment [2] is 25% (inactive). Moreover, the figures for the nuclei count in experiment [2] and in experiment [3] were 82% and 89.3%, respectively. Moreover, the fluorescence slope in experiment [4] is -0.573 (inactive). Moreover, in experiment [5], the NADPH fluorescence slope was -7.4e-06 (inactive). Moreover, the slope in experiment [6] is 0.00569 (inactive).

On to `Cc1cc(NC(=O)CSc2nc3ccccc3n2CC(=O)N2CCCCC2)no1`, for which the cell count in experiment [1] came out at 722. For the same compound, the inhibition in experiment [1] is -2% (inactive); in experiment [3] it was -70.8% (inactive); in experiment [7] it was 14.5% (inactive); in experiment [8], 29.1% (inactive). Besides, in experiment [2], the inhibition of aggregation was -15% (inactive). Besides, the nuclei count in experiment [2] was 108%; in experiment [3] it was 119%. Further, the fluorescence slope in experiment [4] was -0.475 (inactive). Moreover, the NADPH fluorescence slope in experiment [5] is -4.9e-05 (inactive). For the same compound, in experiment [6], the slope is 0.00628 (inactive).

With `COC(=O)c1sc(N)c(C(=O)OC)c1CSc1nc2sc3c(c2c(=O)n1C)CCC3`, the cell count in experiment [1] was found to be 428. Further, the inhibition was 14.1% (inactive) in experiment [1], 2.9% (inactive) in experiment [3], -6.85% (inactive) in experiment [7] and 15% (inactive) in experiment [8]. In experiment [2], the inhibition of aggregation is -20% (inactive). For the same compound, the nuclei count in experiment [2] turned out to be 104%; in experiment [3], 111%. The fluorescence slope in experiment [4] was -0.524 (inactive). In experiment [5], the NADPH fluorescence slope was -6.8e-06 (inactive). Also, the slope in experiment [6] is 0.00788 (inactive).

As to `Cc1c(C(=O)NC2CC2)oc2ccc(S(=O)(=O)N3CCCCCC3)cc12`, the cell count in experiment [1] turned out to be 635. The inhibition in experiment [1] is 3.4% (inactive); in experiment [3], -102% (inactive); in experiment [7] it was -22.3% (inactive); in experiment [8], -28.3% (inactive). Further, the inhibition of aggregation in experiment [2] was -2.5% (inactive). The values for the nuclei count in experiment [2] and in experiment [3] were 92.4% and 116%, respectively. In experiment [4], the fluorescence slope is -0.508 (inactive). Besides, the NADPH fluorescence slope in experiment [5] was 4.1e-05 (inactive). For the same compound, the slope in experiment [6] is 0.00537 (inactive).

On to `Cc1nc2ccccc2c2oc(C(=O)N3CCN(C(=O)c4ccco4)CC3)cc12`, for which, in experiment [1], the cell count is 784. Also, the inhibition is 11.3% (inactive) in experiment [1], 4.8% (inactive) in experiment [3], 6.87% (inactive) in experiment [7] and 12.8% (inactive) in experiment [8]. Moreover, the inhibition of aggregation in experiment [2] is 0% (inactive). In addition, the nuclei count in experiment [2] is 65.6%; in experiment [3], 98.3%. Moreover, the fluorescence slope in experiment [4] was -0.585 (inactive). Besides, the NADPH fluorescence slope in experiment [5] was -1.4e-05 (inactive). In experiment [6], the slope was 0.00761 (inactive).

In the case of `CCOC(=O)N1CCN(C(=O)c2n[nH]c(=O)c3ccccc23)CC1`, the cell count in experiment [1] was determined as 515. In addition, the inhibition in experiment [1] is -9.4% (inactive); in experiment [3] it was -37.5% (inactive); in experiment [7] it was -11.6% (inactive); in experiment [8], -3.48% (inactive). Also, in experiment [2], the inhibition of aggregation is -7.2% (inactive). Besides, the values for the nuclei count in experiment [2] and in experiment [3] were 107% and 80.9%, respectively. The fluorescence slope in experiment [4] was -0.591 (inactive). Moreover, the NADPH fluorescence slope in experiment [5] is -2.8e-05 (inactive). For the same compound, the slope in experiment [6] was 0.00361 (inactive).

Consider `O=C(Nc1nc2c(s1)CCc1ccccc1-2)c1cccs1`, for which, in experiment [1], the cell count turned out to be 637. Moreover, the inhibition was -3.6% (inactive) in experiment [1], 30.8% (inactive) in experiment [3], 12.8% (inactive) in experiment [7] and -8.29% (inactive) in experiment [8]. The inhibition of aggregation in experiment [2] was -9.4% (inactive). Also, the values for the nuclei count in experiment [2] and in experiment [3] were 115% and 86.1%, respectively. The fluorescence slope in experiment [4] was -0.361 (inactive). In experiment [5], the NADPH fluorescence slope is 1.5e-05 (inactive). In experiment [6], the slope is 0.00613 (inactive).

On to `Cc1cc2cc(CN(CC3CCCO3)C(=O)c3cnccn3)c(=O)[nH]c2cc1C` (centres undefined), for which, in experiment [1], the cell count was found to be 330. The inhibition in experiment [1] was 5.3% (inactive); in experiment [3], -22.4% (inactive); in experiment [7], -3.76% (inactive); in experiment [8], -3.05% (inactive). In experiment [2], the inhibition of aggregation is -0.3% (inactive). The nuclei count is 107% in experiment [2] and 125% in experiment [3]. Further, in experiment [4], the fluorescence slope is -0.592 (inactive). The NADPH fluorescence slope in experiment [5] is -5.9e-05 (inactive). The slope in experiment [6] is 0.00376 (inactive).

`CCC(CC)n1[nH]c(=O)c2c(C)cc(C)nc21`: the cell count in experiment [1] was found to be 368. For the same compound, the inhibition in experiment [1] was 0.2% (inactive); in experiment [3], 13.4% (inactive); in experiment [7], 6.59% (inactive); in experiment [8], 13.6% (inactive). In experiment [2], the inhibition of aggregation was 0.4% (inactive). The nuclei count in experiment [2] and in experiment [3] was 106% in each case. Besides, the fluorescence slope in experiment [4] was -0.299 (inactive). Further, the NADPH fluorescence slope in experiment [5] was -6.9e-05 (inactive). Also, the slope in experiment [6] was 0.00499 (inactive).

With `CCC(=O)Nc1ccc(Cl)c(NC(=O)C(C)C)c1`, the cell count in experiment [1] is 410. For the same compound, the inhibition in experiment [1] was 0.3% (inactive); in experiment [3], -111% (inactive); in experiment [7] it was 5.28% (inactive); in experiment [8], 25.2% (inactive). For the same compound, the inhibition of aggregation in experiment [2] is -10.3% (inactive). Also, the nuclei count in experiment [2] came to 105%; in experiment [3] it was 81.5%. Besides, the fluorescence slope in experiment [4] is -0.47 (inactive). Besides, in experiment [5], the NADPH fluorescence slope was -3.3e-05 (inactive). For the same compound, the slope in experiment [6] is 0.00567 (inactive).

Take `Cc1ccc(N=C2NC(=O)CS2)c(C)c1`: the cell count in experiment [1] stood at 607. Also, the inhibition in experiment [1] was 7.4% (inactive); in experiment [3], 59.4% (active); in experiment [7] it was 2.6% (inactive); in experiment [8], 21.7% (inactive). In addition, the inhibition of aggregation in experiment [2] is 22.3% (inactive). Further, the values for the nuclei count in experiment [2] and in experiment [3] were 95.2% and 76.3%, respectively. Further, the fluorescence slope in experiment [4] is -0.47 (inactive). Moreover, the NADPH fluorescence slope in experiment [5] was -2.8e-05 (inactive). Moreover, the slope in experiment [6] is 0.00603 (inactive).

In the case of `O=C(Nc1ccc(Cc2ccc(NC(=O)N3CCOCC3)cc2)cc1)N1CCOCC1`, the cell count in experiment [1] stood at 494. Also, the inhibition is -2% (inactive) in experiment [1], 30.5% (inactive) in experiment [3], 0.542% (inactive) in experiment [7] and -1.84% (inactive) in experiment [8]. Besides, in experiment [2], the inhibition of aggregation was 15.7% (inactive). In addition, the nuclei count worked out at 61.1% in experiment [2] and 82.3% in experiment [3]. In addition, the fluorescence slope in experiment [4] is -0.416 (inactive). Further, the NADPH fluorescence slope in experiment [5] was -2.3e-05 (inactive). Further, the slope in experiment [6] was 0.0036 (inactive).
